Results from PubChem BioAssay (NCATS).
Values without a mark were called inactive. Inconclusive results are not listed. A call without a number means that no potency is given here. Calls of active or inactive are those of the source. Unless noted, calls follow the shape of the dose curve; as a rule, active = well fitted curve in the direction sought with a large enough effect; inconclusive = small, poorly fitted or top-dose-only effect, or another doubt; inactive = no such curve, though single readings can be large; an effect the other way counts as inactive or inconclusive.

Key:
[1] = AP1 Signaling Pathway (AID 357; active = well fitted curve in either direction with a large enough effect, not every such curve was filed as active;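 also: ME-180 reporter cells stimulated with EGF at its EC50 level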); conditions: ME-180 AP-1-bla reporter, EGF-induced, beta-lactamase ratio, 5 h; at 7.69 µM (top of the series) unless noted
In short: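 Titration-series screen for positive or negative modulators of EC50 EGF-induced signaling in ME-180 cells carrying an AP-1-driven beta-lactamase reporter. After 5 hours at 37 degrees Celsius, CCF4 460nm/530nm emission ratio gave %Activity; AC50 values derived.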

[2] = target: Cytochrome P450 1A2 (Homo sapiens) (UniProt P05177); assay: p450-cyp1a2 (AID 410; calls by dose curve)
In short: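 Human CYP1A2 (20nM) demethylated Luciferin-ME at its Km (100uM) in 100mM KPO4. After 10 min compound preincubation, NADPH regeneration ran the reaction 60 min at room temperature. Luciferin was read by luminescence, normalized to 57 uM furafylline.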

[3] = Stat Signaling Pathway (AID 446; active = well fitted curve in either direction with a large enough effect, not every such curve was filed as active;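 also: ME-180 cervical cancer cells given 40 pM IL-6 alongside compound; SIE-controlled beta-lactamase reporter measured as 460/530 nm FRET emission ratio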); conditions: ME-180 SIE beta-lactamase reporter, IL-6 stimulated, 5 h; at 7.69 µM (top of the series) unless noted
In short: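 ME-180 cells carrying a SIE-driven beta-lactamase reporter are stimulated with 40 pM IL-6 for 5 h at 37C in the presence of compound. The 460/530 nm FRET substrate ratio is read after 2.5 h at RT. Data are normalised to 300 pM IL-6 and to 125 nM JAK inhibitor controls.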

[4] = target: Glucocorticoid receptor (Homo sapiens) (UniProt P04150); assay: GR-GFP Redistribution (AID 450;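 active = compounds whose dose series gives a full or clear partial fitted curve of increased nuclear translocation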; also: potency is read from the fitted curve at half-maximal effect); conditions: U2OS GR-GFP nuclear translocation, laser cytometry, 2 h
[5] = target: Glucocorticoid receptor (Homo sapiens) (UniProt P04150); assay: GR-EFC Redistribution (AID 451; calls by dose curve; also: potency is read from the fitted curve at half-maximal effect); conditions: CHO-K1 GR-EFC translocation, beta-gal luminescence, 2 h
In short: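 CHO-K1 cells expressing nuclear EA and GR-ED fragments of b-gal; compounds titrated up to 46 uM final, 2 h at 37 C. GR nuclear translocation read as complemented b-gal luminescence after 1 h RT detection.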

[6] = target: Mitogen-activated protein kinase 10 (Mus musculus) (UniProt Q61831); assay: JNK3 AlphaScreen Assay (AID 530; active = well fitted curve in either direction with a large enough effect, not every such curve was filed as active;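 also: kinase came from lysate of stimulated human HepG2 cells; signal reports phosphorylation of biotinylated GST-cJun 1-79 at Ser73 with 10 µM ATP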)
In short: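 qHTS format: compounds tested as titrations against IL-1beta/TNF-alpha-activated HepG2 lysate JNK3 with biotin-GST-cJun substrate and 10 uM ATP at room temperature. Loss of anti-phospho-cJun AlphaScreen signal indicates inhibition.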

[7] = target: 3',5'-cyclic-AMP phosphodiesterase 4B (Homo sapiens) (UniProt Q07343); assay: qHTS Assay for Inhibitors of PDE-IV (AID 607; active = well fitted activation curve with a large enough effect in the main read-out, with a control signal flat, not every such curve was filed as active)
In short: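 HEK293 ACTOne cells with CNG channel (1000/well), endogenous PDE4; membrane potential dye, compounds up to 22.9 uM final. Fluorescence Ex 535/Em 590; RO 20-1724 (100 uM final) as reference.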

[8] = target: ATP-dependent 6-phosphofructokinase (Trypanosoma brucei brucei) (UniProt O15648); assay: qHTS Assay to Find Inhibitors of T. brucei phosphofructokinase: hit validation (AID 492961)
In short: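 Luminescence from ADP-Glo reports ADP generated as T. brucei PFK (1.25 nM) phosphorylates 0.5 mM fructose-6-phosphate using 0.1 mM ATP. Reactions ran 45 min at room temperature, pH 8.0.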

[9] = target: Luciferin 4-monooxygenase (Photinus pyralis) (UniProt P08659); assay: Biochemical firefly luciferase enzyme assay for NPC (AID 624030);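 also: purified P. pyralis luciferase at 10 nM with luciferin and ATP substrate; nearly all actives have a fitted effect of over 70% in size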
In short: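 Purified P. pyralis luciferase at 10 nM in 50 mM Tris Acetate (final), luminescence read within 5 minutes of enzyme addition to compounds. Activity normalised to PTC124 versus DMSO; concentration-response curves classed by r2, magnitude and activity.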

[10] = S16 Schwann cell viability assay (CellTiter-Glo assay) (AID 624031);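 also: native untransfected S16 rat Schwann cells; nearly all actives have a fitted effect of over 70% in size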
In short: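 Counter-screen for cytotoxicity: parental S16 rat Schwann cells lacking the PMP22 reporters, treated 24 h with compound, viability from cellular ATP by CellTiter-Glo luminescence, normalized to DMSO (0%) and no-cell wells.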

[11] = S16 Schwann cell PMP22 intronic element firefly luciferase assay (AID 624032); also: potency is read from the fitted curve at half-maximal effect; nearly all actives have a fitted effect of over 30% in size
In short: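 Rat S16 Schwann cells stably carrying firefly luciferase driven by a PMP22 intronic element, in 10% FBS, treated 24 h at 37 C. ONE-Glo luminescence normalized to PTC124 control and DMSO (0%); curves classed by r2, magnitude and activity.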

7G8 = assay: qHTS profiling for inhibitors of Plasmodium falciparum proliferation (AID 504749); also: nearly all actives have a fitted effect of over 60% in size; also: potency is read from the fitted curve at half-maximal effect; conditions: P. falciparum in erythrocytes, SYBR Green DNA, 72 h; series mostly up to 28.7 µM
In short: (§1)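 Readout was DNA-dye fluorescence from lysed cultures, ex 485/em 535 nm. Parasitized red cells had grown 72 h with compound; data scaled between 0.29 uM artemisinin and DMSO wells and corrected using vehicle-only plates.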

ATS189 = assay: as above; conditions: P. falciparum in erythrocytes, SYBR Green DNA, 72 h; series mostly up to 28.7 µM
In short: as §1

CP192 = assay: as above; conditions: P. falciparum in erythrocytes, SYBR Green DNA, 72 h; series mostly up to 28.7 µM
In short: as §1

CP262 = assay: as above; conditions: P. falciparum in erythrocytes, SYBR Green DNA, 72 h; series mostly up to 28.7 µM
In short: as §1

CP335 = assay: as above; conditions: P. falciparum in erythrocytes, SYBR Green DNA, 72 h; series mostly up to 28.7 µM
In short: as §1

Dd2 = assay: as above; conditions: P. falciparum in erythrocytes, SYBR Green DNA, 72 h; series mostly up to 28.7 µM
In short: as §1

ECU = assay: as above; conditions: P. falciparum in erythrocytes, SYBR Green DNA, 72 h; series mostly up to 28.7 µM
In short: as §1

FAB9 = assay: as above; conditions: P. falciparum in erythrocytes, SYBR Green DNA, 72 h; series mostly up to 28.7 µM
In short: as §1

ICS = assay: as above; conditions: P. falciparum in erythrocytes, SYBR Green DNA, 72 h; series mostly up to 28.7 µM
In short: as §1

JCK = assay: as above; conditions: P. falciparum in erythrocytes, SYBR Green DNA, 72 h; series mostly up to 28.7 µM
In short: as §1

P93_24 = assay: as above; conditions: P. falciparum in erythrocytes, SYBR Green DNA, 72 h; series mostly up to 28.7 µM
In short: as §1

PC15 = assay: as above; conditions: P. falciparum in erythrocytes, SYBR Green DNA, 72 h; series mostly up to 28.7 µM
In short: as §1

PC49 = assay: as above; conditions: P. falciparum in erythrocytes, SYBR Green DNA, 72 h; series mostly up to 28.7 µM
In short: as §1

SC27B = assay: as above; conditions: P. falciparum in erythrocytes, SYBR Green DNA, 72 h; series mostly up to 28.7 µM
In short: as §1

TAB109 = assay: as above; conditions: P. falciparum in erythrocytes, SYBR Green DNA, 72 h; series mostly up to 28.7 µM
In short: as §1

TAB165 = assay: as above; conditions: P. falciparum in erythrocytes, SYBR Green DNA, 72 h; series mostly up to 28.7 µM
In short: as §1

W2 = assay: as above; conditions: P. falciparum in erythrocytes, SYBR Green DNA, 72 h; series mostly up to 28.7 µM
In short: as §1

Chain of Glucocorticoid receptor (Homo sapiens) (P04150 whole entry, looked up, the tested form may be a part): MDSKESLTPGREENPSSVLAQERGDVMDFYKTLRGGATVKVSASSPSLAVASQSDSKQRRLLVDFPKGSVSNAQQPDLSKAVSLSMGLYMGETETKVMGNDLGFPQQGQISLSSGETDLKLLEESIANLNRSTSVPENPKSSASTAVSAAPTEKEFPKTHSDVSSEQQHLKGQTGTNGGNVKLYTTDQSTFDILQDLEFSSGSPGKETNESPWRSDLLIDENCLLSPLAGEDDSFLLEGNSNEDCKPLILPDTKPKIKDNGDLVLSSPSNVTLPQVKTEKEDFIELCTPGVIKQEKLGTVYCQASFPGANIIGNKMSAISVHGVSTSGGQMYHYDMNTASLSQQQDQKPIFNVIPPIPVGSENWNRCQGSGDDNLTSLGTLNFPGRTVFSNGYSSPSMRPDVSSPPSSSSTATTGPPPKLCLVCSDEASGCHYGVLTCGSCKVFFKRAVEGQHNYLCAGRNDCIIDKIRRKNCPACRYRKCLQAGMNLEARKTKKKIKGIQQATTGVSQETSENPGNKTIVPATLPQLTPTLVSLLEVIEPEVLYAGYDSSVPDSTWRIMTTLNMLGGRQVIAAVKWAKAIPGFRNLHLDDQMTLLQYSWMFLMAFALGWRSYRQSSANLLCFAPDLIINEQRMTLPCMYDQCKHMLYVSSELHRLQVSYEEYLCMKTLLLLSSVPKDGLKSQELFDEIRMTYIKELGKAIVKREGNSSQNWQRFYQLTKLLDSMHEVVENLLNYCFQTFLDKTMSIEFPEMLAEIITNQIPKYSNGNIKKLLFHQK
Chain of ATP-dependent 6-phosphofructokinase (Trypanosoma brucei brucei) (O15648 whole entry, looked up): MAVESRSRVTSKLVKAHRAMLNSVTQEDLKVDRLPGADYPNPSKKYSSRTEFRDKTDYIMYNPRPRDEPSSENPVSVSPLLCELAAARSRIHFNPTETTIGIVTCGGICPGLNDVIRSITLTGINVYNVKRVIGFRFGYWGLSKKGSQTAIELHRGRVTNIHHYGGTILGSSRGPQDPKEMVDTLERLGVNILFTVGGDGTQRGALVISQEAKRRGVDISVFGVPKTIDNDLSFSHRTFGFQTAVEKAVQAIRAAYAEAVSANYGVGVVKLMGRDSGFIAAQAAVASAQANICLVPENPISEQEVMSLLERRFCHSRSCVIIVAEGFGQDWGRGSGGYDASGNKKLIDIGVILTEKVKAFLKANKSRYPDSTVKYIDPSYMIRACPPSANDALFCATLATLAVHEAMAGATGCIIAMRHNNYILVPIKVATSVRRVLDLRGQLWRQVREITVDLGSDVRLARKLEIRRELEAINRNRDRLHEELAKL
Chain of Luciferin 4-monooxygenase (Photinus pyralis) (P08659 whole entry, looked up): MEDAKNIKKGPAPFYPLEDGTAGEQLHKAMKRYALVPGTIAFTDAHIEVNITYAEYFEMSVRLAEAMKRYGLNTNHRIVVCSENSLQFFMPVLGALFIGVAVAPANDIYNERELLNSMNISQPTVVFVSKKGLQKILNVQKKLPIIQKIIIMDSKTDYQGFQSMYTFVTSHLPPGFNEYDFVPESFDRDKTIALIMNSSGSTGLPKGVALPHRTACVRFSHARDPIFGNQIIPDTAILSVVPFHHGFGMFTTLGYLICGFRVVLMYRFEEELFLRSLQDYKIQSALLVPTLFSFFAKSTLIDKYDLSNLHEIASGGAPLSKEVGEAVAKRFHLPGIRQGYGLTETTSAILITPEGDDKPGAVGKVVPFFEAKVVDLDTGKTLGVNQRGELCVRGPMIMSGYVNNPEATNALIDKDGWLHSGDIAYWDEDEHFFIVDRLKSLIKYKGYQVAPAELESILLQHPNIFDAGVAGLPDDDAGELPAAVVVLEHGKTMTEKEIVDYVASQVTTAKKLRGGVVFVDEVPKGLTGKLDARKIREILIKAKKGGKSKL
Chain of 3',5'-cyclic-AMP phosphodiesterase 4B (Homo sapiens) (Q07343 whole entry, looked up): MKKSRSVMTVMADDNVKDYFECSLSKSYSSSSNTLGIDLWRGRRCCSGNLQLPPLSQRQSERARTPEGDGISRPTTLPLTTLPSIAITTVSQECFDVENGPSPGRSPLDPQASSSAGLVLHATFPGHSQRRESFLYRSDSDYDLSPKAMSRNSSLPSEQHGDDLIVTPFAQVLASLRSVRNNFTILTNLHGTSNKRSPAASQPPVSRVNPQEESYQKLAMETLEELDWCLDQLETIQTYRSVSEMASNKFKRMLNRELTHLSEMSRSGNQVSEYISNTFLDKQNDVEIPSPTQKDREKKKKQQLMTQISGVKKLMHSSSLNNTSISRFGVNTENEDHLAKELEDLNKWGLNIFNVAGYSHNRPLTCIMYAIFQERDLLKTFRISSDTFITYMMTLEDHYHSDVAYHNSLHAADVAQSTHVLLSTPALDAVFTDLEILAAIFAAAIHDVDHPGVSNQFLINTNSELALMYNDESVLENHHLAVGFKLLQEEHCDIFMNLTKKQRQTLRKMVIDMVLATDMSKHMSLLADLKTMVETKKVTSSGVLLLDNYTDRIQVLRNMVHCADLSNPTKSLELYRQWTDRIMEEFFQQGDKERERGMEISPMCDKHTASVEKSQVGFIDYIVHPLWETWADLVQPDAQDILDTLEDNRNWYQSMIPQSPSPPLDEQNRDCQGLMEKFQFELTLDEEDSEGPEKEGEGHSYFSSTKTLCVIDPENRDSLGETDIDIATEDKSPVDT
Chain of Cytochrome P450 1A2 (Homo sapiens) (P05177 whole entry, looked up): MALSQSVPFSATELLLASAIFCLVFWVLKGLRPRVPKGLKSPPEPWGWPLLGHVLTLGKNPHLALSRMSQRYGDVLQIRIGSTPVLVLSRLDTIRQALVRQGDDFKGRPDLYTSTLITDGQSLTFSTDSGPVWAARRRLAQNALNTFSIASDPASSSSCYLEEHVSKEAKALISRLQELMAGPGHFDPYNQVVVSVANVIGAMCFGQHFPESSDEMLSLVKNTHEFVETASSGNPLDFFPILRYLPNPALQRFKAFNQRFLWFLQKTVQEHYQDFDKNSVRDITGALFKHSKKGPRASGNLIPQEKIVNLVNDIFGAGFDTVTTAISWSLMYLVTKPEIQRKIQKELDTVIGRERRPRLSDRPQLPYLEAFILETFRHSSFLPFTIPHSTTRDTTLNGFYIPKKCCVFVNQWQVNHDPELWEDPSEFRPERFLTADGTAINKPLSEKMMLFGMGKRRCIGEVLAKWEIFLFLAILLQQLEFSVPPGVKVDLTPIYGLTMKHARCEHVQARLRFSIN

C=C(NC(=O)C(=C)NC(=O)c1csc(C2=N[C@@H]3c4csc(n4)[C@@H]4NC(=O)c5csc(n5)[C@@H]([C@](C)(O)[C@H](C)O)NC(=O)[C@@H]5CSC(=N5)/C(=C/C)NC(=O)[C@@H]([C@H](C)O)NC(=O)c5csc(n5)[C@]3(CC2)NC(=O)[C@@H](C)NC(=O)C(=C)NC(=O)[C@@H](C)NC(=O)[C@@H]([C@@H](C)CC)N[C@H]2C=Cc3c([C@H](C)O)cc(nc3[C@@H]2O)C(=O)O[C@H]4C)n1)C(N)=O
activity change, negative = inhibition [1]: -15.7% [at 17.2 µM] | Potency [2]: inactive | activity, negative = inhibition [3]: -4.53% [at 17.2 µM] | Potency [4]: > 20600 nM | Potency [5]: > 20600 nM | Potency [6]: inactive | Potency [7]: inactive | outcome [8]: inactive | outcome [9]: inactive | Potency [10]: inactive | Potency [11]: 8700 nM (active) | Potency (7G8): 3160 nM (active) | Potency (ATS189): inactive | Potency (CP192): inactive | Potency (CP262): inactive | Potency (CP335): 2280 nM (active) | Potency (Dd2): 1120 nM (active) | Potency (ECU): inactive | Potency (FAB9): inactive | Potency (ICS): 3160 nM (active) | Potency (JCK): inactive | Potency (P93_24): 1780 nM (active) | Potency (PC15): inactive | Potency (PC49): inactive | Potency (SC27B): inactive | Potency (TAB109): 398 nM (active) | Potency (TAB165): 2820 nM (active) | Potency (W2): 1610 nM (active)
